GDH-TPI inh – GDH-TPI coupled enzyme inhibition counter-screen | GDH-TPI coupled enzyme counterscreen, NADH absorbance | inhibition, % at 4.8 µM | 360,000 tested, 1.2% active; in the data active = inhibition above about 30%;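 also: 0% = DMSO wells and 100% = wells lacking the enzyme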
Bead autofluor – counter-screen for toxin protease inhibitors: compound fluorescence. fluorescence intensity (no concentration beside the values). compound autofluorescence counterscreen, microsphere flow cytometry; hits give high values. AID 624483. 360,000 tested, 3.1% active; in the data active = fluorescence intensity above about 16000; inconclusive = no clear call, values can overlap the other calls
BoNT A protease – inhibitors of Botulinum neurotoxin A light chain protease; AID 588499; inhibition, % at 10 µM; 360,000 tested, 0.17% active; multiplex microsphere protease substrate cleavage, flow cytometry; also: plate controls were buffer without enzyme for full effect and enzyme alone for no effect
Mtb FBA inh – inhibits M. tuberculosis FBA enzyme | purified M. tuberculosis FBA, fluorescence read-out | inhibition, % at 1 µM | 360,000 tested, 2.3% active; in the data active = inhibition above about 27%;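 also: 0% = vehicle and 100% = reference inhibitor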
Target sequence (P9WQA3 whole entry, looked up): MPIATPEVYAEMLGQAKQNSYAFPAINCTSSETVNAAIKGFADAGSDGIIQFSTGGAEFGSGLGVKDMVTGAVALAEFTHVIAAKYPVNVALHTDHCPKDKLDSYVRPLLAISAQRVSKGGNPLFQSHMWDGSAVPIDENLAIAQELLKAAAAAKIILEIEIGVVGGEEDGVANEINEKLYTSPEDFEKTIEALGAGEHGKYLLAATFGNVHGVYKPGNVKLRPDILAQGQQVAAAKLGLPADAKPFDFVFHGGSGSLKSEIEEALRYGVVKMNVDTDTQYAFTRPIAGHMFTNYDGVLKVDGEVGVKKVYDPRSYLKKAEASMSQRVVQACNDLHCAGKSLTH
Anthrax LF prot – blocks Bacillus anthracis lethal factor protease; 360,000 tested, 0.12% active; inhibition, % at 10 µM; AID 588501; P15917; multiplex microsphere protease cleavage assay, LF; also: plate controls were buffer without enzyme for full effect and enzyme alone for no effect
BoNT F protease – BoNT F light chain protease inhibition. 360,000 tested, 0.22% active. Multiplex microsphere protease cleavage assay, flow cytometry. AID 588497. inhibition, % at 10 µM; in the data active = inhibition above about 35%, passing the limit was not always enough; inconclusive = no clear call, values can overlap the other calls; also: plate controls were buffer without enzyme for full effect and enzyme alone for no effect
* marks the source's active call; other numbers are inactive results. Most compounds without a hit are left out; they make up all but 6.7% or so of the library. Rule as the data show it, unless noted: active = inhibition above about 30%; inconclusive = no clear call, values can overlap the other calls; inactive = below that.

CCc1nnc(SCC(=O)Nc2nccs2)n1CC was read as GDH-TPI inh 0, Bead autofluor 4385, BoNT A protease 3, Mtb FBA inh 1, Anthrax LF prot -3 and BoNT F protease 1.
`Cc1nc2nc(C)c(CCC(=O)N3CCN(c4ccccn4)CC3)c(C)n2n1` gave GDH-TPI inh -3, Bead autofluor 23157*, BoNT A protease -1, Mtb FBA inh 3, Anthrax LF prot -5 and BoNT F protease -3.
O=C(c1ccccc1)N1N=C(C(F)(F)F)CC1(O)c1ccccc1 (stereo not drawn) was read as GDH-TPI inh -1, Bead autofluor 3136, BoNT A protease 0, Mtb FBA inh -2, Anthrax LF prot 38* and BoNT F protease -11.
c1ccc(C2(Cn3ccc4ccccc43)OCCO2)cc1 was read as GDH-TPI inh 8, Bead autofluor 24276*, BoNT A protease 35*, Mtb FBA inh -5, Anthrax LF prot -3 and BoNT F protease -15.
`Cc1nc(-c2cccc(NS(=O)(=O)c3cccc4ccccc34)c2)cs1` gave GDH-TPI inh -7, Bead autofluor 22200*, BoNT A protease inconclusive, Mtb FBA inh -1, Anthrax LF prot -1 and BoNT F protease 3.
`Cc1cc(C)cc(N(C(=O)c2csnn2)C(C(=O)NC(C)(C)C)c2cccs2)c1` (stereo not drawn) gave GDH-TPI inh 2, Bead autofluor 11245, BoNT A protease 0, Mtb FBA inh -2, Anthrax LF prot 4 and BoNT F protease 0.
CCCCCCn1c(C(C)NC(=O)c2ccco2)nc2ccccc21 (stereo not drawn) was read as GDH-TPI inh -5, Bead autofluor 4309, BoNT A protease 0, Mtb FBA inh -4, Anthrax LF prot -1 and BoNT F protease inconclusive.
For Cc1cc(N2CCN(C(=O)c3cccs3)CC2)c(F)cc1[N+](=O)[O-] the results were GDH-TPI inh 38*, Bead autofluor 3360, BoNT A protease -3, Mtb FBA inh -4, Anthrax LF prot 6 and BoNT F protease inconclusive.
`Cc1ccc(N(CC(=O)N2CCn3c2nc2ccccc23)S(=O)(=O)c2c(C)n[nH]c2C)cc1` gave GDH-TPI inh 8, Bead autofluor 17135*, BoNT A protease -3, Mtb FBA inh 3, Anthrax LF prot -7 and BoNT F protease 0.
Nc1cc(=O)[nH]c(SCC(=O)Nc2ccc(F)c(Cl)c2)n1 was read as GDH-TPI inh -5, Bead autofluor 21150*, BoNT A protease -5, Mtb FBA inh 5, Anthrax LF prot 1 and BoNT F protease -6.
Screening CCC(=O)N1CCCc2cc(S(=O)(=O)N3CCN(c4ccccc4F)CC3)ccc21 returned GDH-TPI inh -1, Bead autofluor 5480, BoNT A protease 0, Mtb FBA inh 2, Anthrax LF prot 4 and BoNT F protease 8.
CNC(=O)C1=NCCCc2cc(OC)c(OC)cc21 was read as GDH-TPI inh -5, Bead autofluor 20275*, BoNT A protease inconclusive, Mtb FBA inh 3, Anthrax LF prot 0 and BoNT F protease -1.
Screening CCOC(=O)N1CCC(NC(=S)Nc2ccc3nc(N4CCN(CC)CC4)cc(C)c3c2)CC1 returned GDH-TPI inh 35*, Bead autofluor 4586, BoNT A protease 0, Mtb FBA inh 13, Anthrax LF prot -1 and BoNT F protease -8.
CCOC(=O)C1=CCN(S(=O)(=O)c2ccccc2C(=O)OC)C1c1ccc(Cl)cc1 (stereo not drawn) was read as Bead autofluor 6166, BoNT A protease 0, Mtb FBA inh -2, Anthrax LF prot 1 and BoNT F protease -4.
For CCn1c(=O)c2cc(C(=O)Nc3ccccc3OC)sc2c2ccccc21 the results were GDH-TPI inh 11, Bead autofluor 3233, BoNT A protease 0, Mtb FBA inh 0, Anthrax LF prot -4 and BoNT F protease -4.
N#Cc1c(C(F)(F)F)cc(-c2ccc(F)cc2)nc1SCC(=O)O was read as GDH-TPI inh 9, Bead autofluor 4531, BoNT A protease -1, Mtb FBA inh -3, Anthrax LF prot -9 and BoNT F protease -4.
For N#C/C(=C\c1cccc(O)c1)C(=O)N1CCCCC1 the results were GDH-TPI inh -1, Bead autofluor 4481, BoNT A protease -2, Mtb FBA inh 0, Anthrax LF prot 7 and BoNT F protease 47*.
`Cc1ccc(NC(=O)NC2CCN(CC(=O)Nc3nccs3)CC2)cc1` gave GDH-TPI inh -5, Bead autofluor 9828, BoNT A protease -1, Mtb FBA inh 1, Anthrax LF prot 1 and BoNT F protease 0.
Cc1c(C(=O)NCc2ccc3c(c2)OCO3)oc2ccccc12 was read as GDH-TPI inh -1, Bead autofluor 20346*, BoNT A protease 4, Mtb FBA inh 1, Anthrax LF prot -9 and BoNT F protease 3.
COc1ccc(/C=N/Nc2nc3ccccc3[nH]2)cc1OC was read as GDH-TPI inh 29, Bead autofluor 2407, BoNT A protease 0, Mtb FBA inh -2, Anthrax LF prot -2 and BoNT F protease -9.
COc1cc2cc(C(c3nnnn3C3CCCC3)N3CCCCC3)c(=O)[nH]c2cc1OC (stereo not drawn) was read as GDH-TPI inh 4, Bead autofluor 19432*, BoNT A protease 1, Mtb FBA inh 0, Anthrax LF prot 2 and BoNT F protease -1.
`Cc1cc(/C=C(\C#N)C(=O)Nc2ccc(F)cc2)c(C)n1-c1ccc(N2CCOCC2)c([N+](=O)[O-])c1` gave GDH-TPI inh 7, Bead autofluor 22759*, BoNT A protease 0, Mtb FBA inh 0, Anthrax LF prot -6 and BoNT F protease 0.
Screening CC(NC(=O)c1ccc(Br)cc1)c1ccccc1 (stereo not drawn) returned GDH-TPI inh 5, Bead autofluor 2520, BoNT A protease 0, Mtb FBA inh -5, Anthrax LF prot 2 and BoNT F protease -2.
`COc1ccc(CNc2nc3c(c(=O)n(Cc4ccc(Cl)cc4)c(=O)n3C)n2C)cc1` gave GDH-TPI inh 9, Bead autofluor 16319*, BoNT A protease 0, Mtb FBA inh -2, Anthrax LF prot -3 and BoNT F protease 4.
Screening Cc1ccc(-c2nnc(SCc3nc4ccccc4[nH]3)n2Cc2ccco2)cc1 returned GDH-TPI inh -6, Bead autofluor 10056, BoNT A protease 0, Mtb FBA inh -2, Anthrax LF prot -1 and BoNT F protease -4.
Cc1ccn(CCSCC(=O)O)n1 was read as GDH-TPI inh 11, Bead autofluor 22249*, BoNT A protease inconclusive, Mtb FBA inh -1, Anthrax LF prot -3 and BoNT F protease 2.
For Cc1ccc2cc(C(c3nnnn3C3CCCC3)N(Cc3cccnc3)Cc3ccco3)c(=O)[nH]c2c1 (stereo not drawn) the results were GDH-TPI inh 11, Bead autofluor 11893, BoNT A protease 1, Mtb FBA inh 7, Anthrax LF prot -2 and BoNT F protease 0.
CC(C)NC(=S)N/N=C1\CCCCC1C1CCCCC1 (stereo not drawn) was read as GDH-TPI inh 17, Bead autofluor 22179*, BoNT A protease inconclusive, Mtb FBA inh 1, Anthrax LF prot 0 and BoNT F protease 1.
`COCCN(CCOC)C(=O)Nc1ccc(Cl)cc1` gave GDH-TPI inh 22, Bead autofluor 4911, BoNT A protease 0, Mtb FBA inh 2, Anthrax LF prot -1 and BoNT F protease -2.
